Key:
[1] = target: T1, Ephrin type-B receptor 1 (Homo sapiens) (UniProt P54762); details: at 10 µM
T1 sequence (whole entry): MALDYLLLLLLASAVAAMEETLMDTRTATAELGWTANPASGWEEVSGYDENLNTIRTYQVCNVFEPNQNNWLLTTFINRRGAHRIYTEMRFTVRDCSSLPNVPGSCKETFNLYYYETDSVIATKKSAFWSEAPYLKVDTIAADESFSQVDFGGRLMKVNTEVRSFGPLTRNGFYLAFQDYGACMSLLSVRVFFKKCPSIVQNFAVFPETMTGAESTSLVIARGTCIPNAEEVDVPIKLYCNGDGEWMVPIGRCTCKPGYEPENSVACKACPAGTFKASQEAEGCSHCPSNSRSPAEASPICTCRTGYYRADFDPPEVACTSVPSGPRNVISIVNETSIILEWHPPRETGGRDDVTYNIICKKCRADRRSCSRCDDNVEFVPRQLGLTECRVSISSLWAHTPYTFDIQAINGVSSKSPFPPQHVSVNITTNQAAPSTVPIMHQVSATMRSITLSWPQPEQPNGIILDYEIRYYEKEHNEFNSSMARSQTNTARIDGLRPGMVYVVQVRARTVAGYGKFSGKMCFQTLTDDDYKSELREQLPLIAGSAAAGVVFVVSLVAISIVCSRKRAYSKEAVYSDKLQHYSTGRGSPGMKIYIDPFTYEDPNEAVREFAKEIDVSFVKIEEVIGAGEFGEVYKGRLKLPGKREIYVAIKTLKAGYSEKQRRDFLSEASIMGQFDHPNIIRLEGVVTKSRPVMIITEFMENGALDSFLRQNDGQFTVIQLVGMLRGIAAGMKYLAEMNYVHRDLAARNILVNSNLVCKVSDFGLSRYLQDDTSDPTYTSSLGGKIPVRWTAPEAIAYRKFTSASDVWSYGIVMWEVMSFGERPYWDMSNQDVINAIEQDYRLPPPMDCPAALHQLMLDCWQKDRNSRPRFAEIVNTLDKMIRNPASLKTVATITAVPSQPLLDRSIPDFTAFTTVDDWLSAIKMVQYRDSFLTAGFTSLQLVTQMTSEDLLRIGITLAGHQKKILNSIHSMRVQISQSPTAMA

[2] = target: T2, Ephrin type-B receptor 2 (Homo sapiens) (UniProt P29323); details: at 1 µM
T2 sequence (whole entry): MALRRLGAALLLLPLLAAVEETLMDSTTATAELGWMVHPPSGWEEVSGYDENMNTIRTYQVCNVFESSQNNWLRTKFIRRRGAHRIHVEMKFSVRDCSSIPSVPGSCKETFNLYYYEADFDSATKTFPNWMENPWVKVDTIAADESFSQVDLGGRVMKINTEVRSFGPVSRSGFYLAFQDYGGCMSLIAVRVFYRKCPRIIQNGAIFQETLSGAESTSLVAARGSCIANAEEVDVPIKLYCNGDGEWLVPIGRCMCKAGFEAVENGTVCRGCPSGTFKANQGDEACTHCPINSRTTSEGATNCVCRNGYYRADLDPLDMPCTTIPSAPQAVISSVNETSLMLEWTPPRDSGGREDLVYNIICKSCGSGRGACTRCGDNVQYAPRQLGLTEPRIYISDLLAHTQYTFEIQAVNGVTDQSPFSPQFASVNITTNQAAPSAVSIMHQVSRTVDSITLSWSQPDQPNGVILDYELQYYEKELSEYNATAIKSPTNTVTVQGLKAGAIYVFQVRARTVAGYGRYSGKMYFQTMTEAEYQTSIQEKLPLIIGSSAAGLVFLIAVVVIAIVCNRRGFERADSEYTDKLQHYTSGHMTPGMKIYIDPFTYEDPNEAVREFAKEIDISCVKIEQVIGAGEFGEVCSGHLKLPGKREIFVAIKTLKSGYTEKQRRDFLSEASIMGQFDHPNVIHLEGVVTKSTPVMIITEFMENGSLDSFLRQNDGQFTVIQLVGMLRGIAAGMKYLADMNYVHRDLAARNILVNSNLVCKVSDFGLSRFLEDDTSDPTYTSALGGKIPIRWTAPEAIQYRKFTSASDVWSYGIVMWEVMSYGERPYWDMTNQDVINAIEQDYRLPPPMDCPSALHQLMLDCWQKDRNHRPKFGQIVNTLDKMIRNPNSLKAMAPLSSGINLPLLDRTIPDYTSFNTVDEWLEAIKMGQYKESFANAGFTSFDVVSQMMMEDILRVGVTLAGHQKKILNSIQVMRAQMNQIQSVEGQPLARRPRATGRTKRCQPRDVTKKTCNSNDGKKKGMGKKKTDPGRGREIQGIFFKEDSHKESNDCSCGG

[3] = target: T2, Ephrin type-B receptor 2 (Homo sapiens); details: at 10 µM
[4] = target: T3, Ephrin type-B receptor 3 (Homo sapiens) (UniProt P54753); details: at 1 µM
T3 sequence (whole entry): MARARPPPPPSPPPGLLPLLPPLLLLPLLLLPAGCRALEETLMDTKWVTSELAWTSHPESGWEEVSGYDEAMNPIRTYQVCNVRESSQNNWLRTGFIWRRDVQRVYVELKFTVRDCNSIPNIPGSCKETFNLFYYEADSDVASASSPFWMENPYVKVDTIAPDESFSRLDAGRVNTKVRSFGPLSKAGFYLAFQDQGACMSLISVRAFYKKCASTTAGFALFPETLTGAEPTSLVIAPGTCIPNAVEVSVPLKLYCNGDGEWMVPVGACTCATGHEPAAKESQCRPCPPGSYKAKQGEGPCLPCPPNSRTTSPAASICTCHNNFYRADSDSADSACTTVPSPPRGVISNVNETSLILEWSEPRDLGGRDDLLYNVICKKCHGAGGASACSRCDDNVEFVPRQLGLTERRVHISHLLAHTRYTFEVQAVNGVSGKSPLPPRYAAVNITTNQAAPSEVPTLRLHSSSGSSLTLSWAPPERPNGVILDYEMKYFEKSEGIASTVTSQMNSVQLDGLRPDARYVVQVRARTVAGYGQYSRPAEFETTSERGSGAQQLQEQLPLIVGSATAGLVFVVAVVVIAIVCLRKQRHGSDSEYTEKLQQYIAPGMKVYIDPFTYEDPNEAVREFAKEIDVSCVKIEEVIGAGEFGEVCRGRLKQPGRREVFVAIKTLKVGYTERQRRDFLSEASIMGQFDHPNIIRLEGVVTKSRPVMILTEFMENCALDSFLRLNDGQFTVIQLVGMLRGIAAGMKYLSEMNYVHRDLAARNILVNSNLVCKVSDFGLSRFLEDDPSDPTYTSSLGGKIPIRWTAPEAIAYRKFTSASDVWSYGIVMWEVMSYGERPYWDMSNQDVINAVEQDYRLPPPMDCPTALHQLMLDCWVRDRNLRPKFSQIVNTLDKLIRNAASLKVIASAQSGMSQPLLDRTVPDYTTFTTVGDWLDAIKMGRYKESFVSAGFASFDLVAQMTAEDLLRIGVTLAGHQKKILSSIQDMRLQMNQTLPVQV

[5] = target: T3, Ephrin type-B receptor 3 (Homo sapiens); details: at 10 µM
[6] = target: T4, Ephrin type-B receptor 4 (Homo sapiens) (UniProt P54760); details: at 1 µM
T4 sequence (whole entry): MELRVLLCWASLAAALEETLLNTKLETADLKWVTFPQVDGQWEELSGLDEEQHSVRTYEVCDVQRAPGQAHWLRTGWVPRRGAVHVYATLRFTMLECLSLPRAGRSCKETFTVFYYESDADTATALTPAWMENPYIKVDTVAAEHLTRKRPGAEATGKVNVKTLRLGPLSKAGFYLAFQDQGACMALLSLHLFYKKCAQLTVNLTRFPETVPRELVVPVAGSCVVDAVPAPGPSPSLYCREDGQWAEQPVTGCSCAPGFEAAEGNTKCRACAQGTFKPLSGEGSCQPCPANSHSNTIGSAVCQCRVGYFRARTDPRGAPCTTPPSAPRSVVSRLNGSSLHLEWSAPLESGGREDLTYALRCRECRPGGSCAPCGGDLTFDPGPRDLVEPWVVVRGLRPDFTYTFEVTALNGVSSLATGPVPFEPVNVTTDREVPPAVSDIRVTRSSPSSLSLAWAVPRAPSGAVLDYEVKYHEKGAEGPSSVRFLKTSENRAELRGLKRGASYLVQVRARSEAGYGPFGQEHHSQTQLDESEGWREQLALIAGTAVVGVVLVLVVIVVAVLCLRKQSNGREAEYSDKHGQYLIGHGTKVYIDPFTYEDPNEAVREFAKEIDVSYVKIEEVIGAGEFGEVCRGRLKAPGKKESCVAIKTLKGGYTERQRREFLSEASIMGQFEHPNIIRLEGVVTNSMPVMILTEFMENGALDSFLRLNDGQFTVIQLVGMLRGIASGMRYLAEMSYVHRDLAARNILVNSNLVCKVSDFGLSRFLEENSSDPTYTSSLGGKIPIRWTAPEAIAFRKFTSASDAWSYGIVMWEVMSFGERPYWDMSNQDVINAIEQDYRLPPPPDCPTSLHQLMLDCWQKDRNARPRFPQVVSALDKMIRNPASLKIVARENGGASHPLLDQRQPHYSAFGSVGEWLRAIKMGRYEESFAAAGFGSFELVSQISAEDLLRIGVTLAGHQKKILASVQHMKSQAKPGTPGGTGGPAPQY

[7] = target: T4, Ephrin type-B receptor 4 (Homo sapiens); details: at 10 µM
[8] = target: Receptor tyrosine-protein kinase erbB-4 (Homo sapiens) (UniProt Q15303); details: at 1 µM
Sequence of Receptor tyrosine-protein kinase erbB-4 (Homo sapiens) (Q15303 whole entry): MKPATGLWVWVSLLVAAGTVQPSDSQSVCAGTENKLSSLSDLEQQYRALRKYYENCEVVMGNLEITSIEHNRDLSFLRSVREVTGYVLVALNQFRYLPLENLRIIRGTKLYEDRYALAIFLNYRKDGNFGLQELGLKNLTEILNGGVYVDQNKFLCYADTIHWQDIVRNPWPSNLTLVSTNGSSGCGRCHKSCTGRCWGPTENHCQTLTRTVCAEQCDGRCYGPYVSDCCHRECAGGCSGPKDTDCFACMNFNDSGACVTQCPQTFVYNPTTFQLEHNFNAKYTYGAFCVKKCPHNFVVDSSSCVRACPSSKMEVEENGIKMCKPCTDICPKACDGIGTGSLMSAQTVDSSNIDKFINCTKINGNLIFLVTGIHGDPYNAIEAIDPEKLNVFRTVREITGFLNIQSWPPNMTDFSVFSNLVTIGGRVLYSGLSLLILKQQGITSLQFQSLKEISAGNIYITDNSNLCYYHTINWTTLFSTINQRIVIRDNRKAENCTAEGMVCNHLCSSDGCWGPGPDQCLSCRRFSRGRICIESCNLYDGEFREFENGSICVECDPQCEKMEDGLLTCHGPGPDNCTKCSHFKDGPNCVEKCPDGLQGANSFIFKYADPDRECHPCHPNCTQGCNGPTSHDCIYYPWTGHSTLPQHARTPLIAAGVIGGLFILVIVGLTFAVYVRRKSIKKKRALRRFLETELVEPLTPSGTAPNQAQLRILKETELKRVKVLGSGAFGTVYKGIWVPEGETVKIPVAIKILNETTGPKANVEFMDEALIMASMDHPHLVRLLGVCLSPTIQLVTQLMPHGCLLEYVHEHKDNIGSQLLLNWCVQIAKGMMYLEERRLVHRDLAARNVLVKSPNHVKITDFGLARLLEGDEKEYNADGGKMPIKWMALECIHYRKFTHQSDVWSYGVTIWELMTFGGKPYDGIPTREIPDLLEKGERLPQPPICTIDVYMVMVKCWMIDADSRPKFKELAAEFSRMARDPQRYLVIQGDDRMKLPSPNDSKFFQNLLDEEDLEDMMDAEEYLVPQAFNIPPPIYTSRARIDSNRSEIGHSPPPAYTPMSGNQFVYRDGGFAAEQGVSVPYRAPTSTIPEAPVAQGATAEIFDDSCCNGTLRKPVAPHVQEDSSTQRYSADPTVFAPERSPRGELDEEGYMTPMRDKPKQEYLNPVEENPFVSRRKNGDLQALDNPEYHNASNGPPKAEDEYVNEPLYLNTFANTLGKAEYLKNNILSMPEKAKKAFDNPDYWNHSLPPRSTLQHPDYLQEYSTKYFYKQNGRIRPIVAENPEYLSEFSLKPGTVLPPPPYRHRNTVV

[9] = target: Receptor tyrosine-protein kinase erbB-4 (Homo sapiens) (UniProt Q15303); details: at 10 µM
[10] = target: Focal adhesion kinase 1 (Homo sapiens) (UniProt Q05397); details: at 1 µM
Sequence of Focal adhesion kinase 1 (Homo sapiens) (Q05397 2-1052 limits assumed): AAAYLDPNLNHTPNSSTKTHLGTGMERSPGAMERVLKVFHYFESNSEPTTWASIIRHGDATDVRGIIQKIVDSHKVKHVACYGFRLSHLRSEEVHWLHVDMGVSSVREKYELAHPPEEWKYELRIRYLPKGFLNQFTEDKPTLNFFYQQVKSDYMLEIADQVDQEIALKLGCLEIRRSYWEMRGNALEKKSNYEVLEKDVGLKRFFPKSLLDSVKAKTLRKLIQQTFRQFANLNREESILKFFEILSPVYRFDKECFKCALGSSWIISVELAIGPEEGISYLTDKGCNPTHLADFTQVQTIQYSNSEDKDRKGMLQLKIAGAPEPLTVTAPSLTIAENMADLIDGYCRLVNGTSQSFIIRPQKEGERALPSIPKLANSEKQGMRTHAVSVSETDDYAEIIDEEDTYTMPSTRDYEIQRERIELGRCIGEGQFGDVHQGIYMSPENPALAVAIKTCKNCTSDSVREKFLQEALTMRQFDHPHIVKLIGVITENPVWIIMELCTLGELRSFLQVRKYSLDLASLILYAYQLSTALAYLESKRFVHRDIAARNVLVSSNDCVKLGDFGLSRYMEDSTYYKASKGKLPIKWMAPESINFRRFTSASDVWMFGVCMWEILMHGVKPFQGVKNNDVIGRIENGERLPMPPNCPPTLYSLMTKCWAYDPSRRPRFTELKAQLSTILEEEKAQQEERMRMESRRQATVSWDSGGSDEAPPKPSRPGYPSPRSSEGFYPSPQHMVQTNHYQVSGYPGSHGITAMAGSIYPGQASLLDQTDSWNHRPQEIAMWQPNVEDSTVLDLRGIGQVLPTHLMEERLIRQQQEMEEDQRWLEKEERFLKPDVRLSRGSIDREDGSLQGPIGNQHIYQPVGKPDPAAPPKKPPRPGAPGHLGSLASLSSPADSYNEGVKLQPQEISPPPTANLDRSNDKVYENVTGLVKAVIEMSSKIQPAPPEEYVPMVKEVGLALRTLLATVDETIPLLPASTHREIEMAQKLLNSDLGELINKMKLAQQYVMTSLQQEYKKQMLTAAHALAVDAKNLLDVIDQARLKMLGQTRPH

Structure (SMILES) | residual activity [1] [%] | residual activity [2] [%] | residual activity [3] [%] | residual activity [4] | residual activity [5] [%] | residual activity [6] [%] | residual activity [7] [%] | residual activity [8] [%] | residual activity [9] [%] | residual activity [10] [%]
N#C/C(=C(\N)Sc1ccc(N)cc1)c1ccccc1C(F)(F)F | 95 | 108 | 110 | 105% (inactive) | 109 | 93 | 92 | 96 | 104 | 99
O=Nc1c(-c2c(O)[nH]c3ccccc23)[nH]c2ccccc12 | 13 | 91 | 13 | 105% (inactive) | 103 | 67 | 13 | 107 | 99 | 39
C[C@@H](N)[C@H]1CC[C@H](C(=O)Nc2ccncc2)CC1 | 99 | 90 | 92 | 111% (inactive) | 110 | 108 | 102 | 109 | 113 | 104
O=C1NC(=O)/C(=C/c2ccc3c(c2)OC(F)(F)O3)S1 | 106 | 108 | 110 | 125% (inactive) | 109 | 118 | 121 | 98 | 101 | 112
CC[n+]1c(/C=C/N(C)c2ccccc2)n(-c2ccccc2)c2ccc(-c3nc4ccccc4s3)cc21 | 56 | 136 | 129 | 131% (inactive) | 160 | 114 | 159 | 79 | 99 | 144
O=C1NC(=O)/C(=C\c2ccc3nccnc3c2)S1 | 96 | 98 | 119 | 113% (inactive) | 104 | 95 | 111 | 88 | 92 | 90
CCC(=O)Nc1ccc2ncnc(Nc3cccc(Br)c3)c2c1 | 97 | 105 | 55 | 111% (inactive) | 120 | 81 | 57 | 59 | 58 | 131
O=C1Nc2ccccc2/C1=C1/Nc2ccccc2/C1=N\OCCC(O)CO (stereo not given) | 8 | 82 | 12 | 117% (inactive) | 112 | 49 | 4 | 107 | 105 | 16
Oc1ccc(Nc2nc(-c3ccc(Cl)cc3)cs2)cc1 | 78 | 108 | 109 | 88% (inactive) | 95 | 109 | 92 | 132 | 128 | 108

Reference: ChEMBL document CHEMBL2218924, “A broad activity screen in support of a chemogenomic map for kinase signalling research and drug discovery” (Biochem J, 2013)
